High-throughput results deposited in PubChem BioAssay by National Center for Advancing Translational Sciences (NCATS).
Rows were chosen to be rich in hits. Some 9.2% of all compounds tested hit in one or more screens of this group.
ELG1 DNA repair: blocks ELG1-dependent DNA repair in HEK293T cells | HEK293T ELG1-luciferase reporter, luminescence, 16 h; DNA damage induced by 5-fluorouridine | actives 2.3% (n = 330,000) | Potency, µM (highest dose often 46.1 µM), usual class: inhibitors; also: nearly all actives have a fitted effect of over 55% in size
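Cells (2,000 per well) received 5-fluorouridine plus test compound or DMSO and were incubated 16 hr at 37 °C, 5% CO2. Luciferase activity was read by luminescence 30 min after ONE-Glo addition; signal suppression marked inhibition of damage-induced ELG1 function.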
ELG1 genotox: induces genotoxicity in HEK293T cells with luciferase-tagged ELG1. Potency, µM (titrated, usually from 46 µM), usual class: activators. AID 504466. actives 1.3% (n = 330,000). HEK293T ELG1-luciferase reporter, luminescence, 16 h; also: nearly all actives have a fitted effect of over 60% in size
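Screening used a luciferase reporter fused to human ELG1 in HEK293T cells. Luminescence was read on a CCD plate imager after 16 hr exposure and 30 min ONE-Glo incubation.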
SMN2 splice enh: increases expression of the SMN2 splice variant. HEK293 SMN2-luciferase splicing reporter, luminescence, 30-36 h. Potency, µM (highest dose often 46.1 µM), actives largely listed as activators. actives 2.8% (n = 210,000). AID 1458; also: nearly all actives have a fitted effect of over 55% in size
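HEK293 cells carry an SMN2 […]–luciferase reporter in which exon 7 inclusion puts luciferase in frame. Cells were plated 10-12 h before compound addition, then incubated 30-36 h at 37C. ONE-Glo luminescence was read; sodium butyrate at 4.5 mM final served as control.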
NPC1 prom act: activates the NPC1 promoter; Huh7 NPC1 promoter luciferase reporter, 24 h; Potency, µM (highest dose often 9.22 µM), hits mostly activators; actives 2.4% (n = 320,000); also: nearly all actives have a fitted effect of over 60% in size
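In 1536-well qHTS, Huh7 cells harboring an NPC1 promoter–luciferase construct received compound for 24 h; activation was quantified by luminescence following luciferase reagent addition.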
Rab9 promoter act: activators of Rab9 promoter. AID 485297. Huh7 Rab9 promoter-luciferase reporter, luminescence, 24 h. actives 2.8% (n = 320,000). Potency, µM (doses to about 9.22 µM), most hits filed as activators; also: nearly all actives have a fitted effect of over 60% in size
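Using Huh7 cells stably transfected with Rab9 promoter–luciferase, compounds were incubated 24 h at 37 °C, 5% CO2; luciferase luminescence was read 10 min after reagent addition.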
FLuc counter: inhibits or activates purified firefly luciferase, miR-21 counter-screen. purified FLuc, Km substrates, luminescence inhibition. actives 6.9% (n = 360,000). P08659. AID 588342. Potency, µM (doses to about 57.5 µM), hits mostly inhibitors; also: nearly all actives have a fitted effect of over 55% in size
Target sequence (P08659 whole entry, looked up): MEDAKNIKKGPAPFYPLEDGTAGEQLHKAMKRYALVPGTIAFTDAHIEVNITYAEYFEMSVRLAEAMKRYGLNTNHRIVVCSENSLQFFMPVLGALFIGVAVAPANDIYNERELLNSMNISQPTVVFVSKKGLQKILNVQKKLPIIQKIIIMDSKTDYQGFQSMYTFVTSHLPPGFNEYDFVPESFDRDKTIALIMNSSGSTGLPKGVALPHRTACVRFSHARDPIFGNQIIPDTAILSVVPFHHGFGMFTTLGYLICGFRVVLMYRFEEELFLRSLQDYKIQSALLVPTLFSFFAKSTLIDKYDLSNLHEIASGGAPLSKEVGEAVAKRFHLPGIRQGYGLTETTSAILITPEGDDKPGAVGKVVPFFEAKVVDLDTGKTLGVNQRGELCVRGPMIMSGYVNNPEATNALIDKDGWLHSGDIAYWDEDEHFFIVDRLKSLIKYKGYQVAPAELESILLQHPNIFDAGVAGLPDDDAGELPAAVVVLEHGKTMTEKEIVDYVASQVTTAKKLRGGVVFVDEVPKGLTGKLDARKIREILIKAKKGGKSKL
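Purified P. pyralis luciferase, 10 nM final, with Km-level 10 uM D-luciferin and 10 uM ATP in 50 mM Tris acetate pH 7.5, 10 mM Mg acetate, 0.01% Tween-20, 0.05% BSA; 6-point qHTS titration about 60 µM downward; luminescence read.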
Numbers stand for hits; . = inactive; ? = inconclusive; / = no result given; [ ] = dose if it differs, or a comment. Calls follow the shape of the dose curve; as a rule, active = well fitted curve in the direction sought with a large enough effect; inconclusive = small, poorly fitted or top-dose-only effect, or another doubt; inactive = no such curve, though single readings can be large; an effect the other way counts as inactive or inconclusive.

SMILES	ELG1 DNA repair	ELG1 genotox	SMN2 splice enh	NPC1 prom act	Rab9 promoter act	FLuc counter
CC(C)c1ccc(C(=O)Nc2ccc(CN3CCOCC3)cc2)cc1	.	.	/	.	.	11µM
CCCCC(=O)OCC(=O)Nc1ccc(SC(F)F)cc1	.	.	.	.	.	21µM
Cc1cccc(-n2cc(CNCCN3CCOC3=O)c(-c3cccc(F)c3)n2)c1	.	.	/	.	.	9.5µM
Cc1ccc(C)c(S(=O)(=O)N2CCN(C(=O)[C@H](Cc3ccccc3)NC(=O)c3ccco3)CC2)c1	?	.	/	/	/	/
Cc1ccc(C(=O)NNC(=O)c2ccc(NS(=O)(=O)c3cccs3)cc2)o1	.	.	/	.	.	.
CC(=O)Nc1nc(COc2ccccc2)cs1	?	10.3µM	17.8µM	3.16µM	?	?
Cc1ccc(CNC(=O)CN(C)S(=O)(=O)c2ccc3c(c2)c(=O)n(C)c(=O)n3C)cc1	/	/	.	/	/	.
CCN(CC)CCN(C(=O)c1ccc(C(C)=O)cc1)c1nc2ccc(Cl)cc2s1	.	.	.	.	.	.
COC(=O)c1ccc(Oc2nc3c(c(=O)n(C)c(=O)n3C)n2CCC(C)C)cc1	.	.	.	.	.	.
Cc1cc(/C=N\NC(=O)COc2cccc3cccnc23)c(C)n1-c1ccc(Br)cc1	.	.	.	.	.	4.78µM
Fc1ccccc1/C=C/c1ccc2ccccc2n1	?	0.326µM	0.891µM	3.98µM	2.24µM	0.151µM
O=C(Nc1ccc(F)cc1F)c1ccc2c(=O)n3c(nc2c1)CCC3	?	?	/	1.1µM	1.1µM	11µM
CC(Sc1ncc(S(=O)(=O)c2ccc(C(C)C)cc2)c(N)n1)C(=O)Nc1ccccc1 (stereo unspecified)	/	/	/	/	/	.
O=C(NCc1ccccn1)c1cc(-c2ccc(Br)cc2)nc2ccccc12	?	.	.	.	.	?
CC(=O)c1sc(N/N=C2\CC3CC2C(C)C3(C)C)nc1C (stereo unspecified)	?	?	/	?	?	13µM
COc1ccc(CNC(=O)c2ccc3c(c2)CCN3S(=O)(=O)c2ccc(C)cc2)cc1	/	/	.	/	/	.
O=C(NCC(c1ccc2c(c1)OCO2)N1CCN(c2ccccc2)CC1)C(=O)Nc1ccc(F)cc1 (stereo unspecified)	/	/	/	/	/	.
Cc1cc(/C=C2\C(=N)N3N=C(CC(=O)N4CCOCC4)SC3=NC2=O)c(C)n1-c1ccccc1	.	.	/	.	.	11µM
c1ccc2c(c1)CCc1c-2nc2ccccc2c1N1CCOCC1	.	.	/	.	.	.
Nc1cnccc1C(=O)O	.	.	.	.	.	.
COc1ccccc1CN(Cc1cc2c(C)ccc(C)c2[nH]c1=O)Cc1nnnn1Cc1ccco1	18µM	.	.	.	.	.
COc1ccccc1Nc1ccc(Nc2ccccc2OC)nn1	?	?	/	?	?	9.5µM
CCOc1ccc(C(=O)NCCn2cc(SCC(=O)Nc3cc(C)on3)c3ccccc32)cc1	?	.	.	.	.	12µM
COc1ccc(NC(=O)c2cncc(Br)c2)cc1S(=O)(=O)N1CCCCC1	15µM	.	.	.	.	.
CCCCOC(=O)c1ccc(O)cc1	?	.	?	.	.	?
SMILES	ELG1 DNA repair	ELG1 genotox	SMN2 splice enh	NPC1 prom act	Rab9 promoter act	FLuc counter
CCN(CC1CCCO1)C(=O)c1cc(COc2ccccc2SC)on1 (stereo unspecified)	.	.	/	.	.	?
CC(=O)c1ccc(NC(=O)c2cccs2)cc1	?	16µM	10µM	2.8µM	2.2µM	15µM
COc1ccc(-c2cn3ccccc3n2)cc1[N+](=O)[O-]	?	?	11.2µM	3.98µM	1.41µM	1.69µM
O=C1CC2(CCN(C(=O)C3CC(=O)N(c4ccc(F)cc4)C3)CC2)Oc2ccccc21 (stereo unspecified)	?	.	/	.	.	.
Cc1ccc(Oc2ccc(OCC(=O)NC3CCS(=O)(=O)C3)cc2)cc1 (stereo unspecified)	12µM	.	/	.	.	.
CCOC(=O)C1CCN(C(=O)c2ccc(OCC(=O)Nc3ccc(OCC)cc3)c(OC)c2)CC1	.	.	/	.	.	.
C#CCSc1nccc(-c2nn(-c3ccc(C)cc3)ccc2=O)n1	9.2µM	.	?	.	.	.
COC(=O)c1cc(C(=O)c2ccc(C(C)(C)C)cc2)c[nH]1	.	?	.	.	.	19µM
CCS(=O)(=O)Nc1ccc(C2=NN(S(=O)(=O)CC)C(c3cccs3)C2)cc1 (stereo unspecified)	.	.	/	.	.	.
Cc1[nH]n2c(=O)c3c(nc2c1-c1ccc(Cl)cc1)CCC3	.	.	/	.	.	.
Nc1c(N(CCO)C(=O)C2CCCC2)c(=O)[nH]c(=O)n1Cc1ccccc1	.	.	/	/	/	/
O=C(Nc1ccccc1O)c1ccccc1O	?	.	.	?	.	9.53µM
Cc1ccccc1NC(=O)NCCc1ccc(Cl)cc1	.	.	.	.	.	.
Cc1ccc(S(=O)(=O)NC(=NC(Cc2ccccc2)C(=O)O)c2ccccc2)cc1 (stereo unspecified)	.	.	/	.	.	.
COc1ccc(OC)c(/C=N/NC(=O)c2[nH]ncc2Br)c1	.	.	/	.	.	.
Cc1ccc(NC(=O)c2oc3ccc(S(=O)(=O)N4CCC5(CC4)OCCO5)cc3c2C)cc1C	6.5µM	.	.	.	.	?
Cc1ccc(NC(=O)CSc2nnc(NC(=O)c3ccco3)s2)cc1	?	.	.	.	.	21µM
Cc1ccc(C(=O)OCC(=O)N2CCNC2=O)c(C)c1	?	?	/	?	?	21.3µM
CN1c2ccccc2C(=O)/C(=C\Nc2ccc(F)cc2F)S1(=O)=O	.	.	/	.	.	2.4µM
CCC(=O)Nc1nc(-c2ccc3c(c2)OCCO3)cs1	?	2.06µM	2.51µM	0.501µM	3.16µM	6.01µM
COCCn1c(=S)[nH]c2cc(C(=O)N3CCN(c4cccc(Cl)c4)CC3)ccc2c1=O	?	.[9.26 µM]	/	.	.	.
COc1ccc(COc2ccc3ccc(=O)oc3c2)cc1	?	?	/	3.98µM	2.82µM	10.7µM
C=CCn1c(NCc2ccc(OC)cc2O)nc2ccccc21	?	.	/	?	?	19µM
O=C(/C=C/c1ccc(Cl)c(Cl)c1)N1CCc2ccccc21	?	?	7.1µM	3.2µM	2.8µM	?
Cc1ccc(C(=O)Oc2cccc(-n3cnnn3)c2)cc1	?	?	.	.	.	?
SMILES	ELG1 DNA repair	ELG1 genotox	SMN2 splice enh	NPC1 prom act	Rab9 promoter act	FLuc counter
Cc1ccc2oc(C(=O)Nc3nnc(CC(C)C)s3)c(C)c2c1	?	?	/	.	.	.
CS(=O)(=O)c1ccc(-c2csc(-c3cccnc3)n2)cc1	?	.	/	.	.	?
Cc1nn(Cc2ccccc2Cl)c2sc(C(=O)NC(C)(C)C)cc12	.	.	.	.	.	.
CC(C)C(NC(=O)c1cccs1)C(=O)NC1=NCCS1 (stereo unspecified)	.	.	.	.	.	.
Cc1ccccc1-c1noc(-c2cccnc2N(C)Cc2ccc(Cl)cc2)n1	/	/	/	/	/	.
COc1ccccc1OCc1nnc(-c2ccccc2)o1	/	/	.	/	/	?
